Measurements from PubChem BioAssay (EPA / NIEHS).
Records with an inconclusive call do not appear. Active and inactive are the calls of the source. How the source made its calls: active means hit-call score of the fitted dose curve at least 0.9, where 1 is the maximum; inconclusive means response in the unintended direction; inactive means score below 0.9.

What was measured:
[1] = target: guinea pig Serotonin, 5-Hydroxytryptamine Receptor 4 (5HT4), HTR4 (gene 100135548) (UniProt O70528); experiment: NVS_GPCR_g5HT4: NovaScreen (NVS) G Protein-Coupled Receptor Assay for guinea pig Serotonin, 5-Hydroxytryptamine Receptor 4 (5HT4) (AID 2283294)
Chain of guinea pig Serotonin, 5-Hydroxytryptamine Receptor 4 (5HT4), HTR4 (gene 100135548) (O70528 whole entry, looked up): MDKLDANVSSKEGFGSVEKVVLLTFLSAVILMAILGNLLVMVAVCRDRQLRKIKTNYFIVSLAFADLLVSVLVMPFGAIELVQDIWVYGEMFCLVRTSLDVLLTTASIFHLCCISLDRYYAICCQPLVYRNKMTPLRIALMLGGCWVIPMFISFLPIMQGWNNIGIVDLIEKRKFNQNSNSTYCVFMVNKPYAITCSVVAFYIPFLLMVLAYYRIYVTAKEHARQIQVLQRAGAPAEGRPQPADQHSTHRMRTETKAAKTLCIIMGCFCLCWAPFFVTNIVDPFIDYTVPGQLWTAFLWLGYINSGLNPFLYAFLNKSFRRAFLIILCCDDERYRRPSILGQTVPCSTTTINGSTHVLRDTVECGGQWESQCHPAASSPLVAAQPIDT
Method in brief: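 Compounds first screened in duplicate at 25 uM, actives followed up in concentration series. Binding measured as displacement of specific radioligand from guinea pig striatal membranes, 1 h, filter-based scintillation read-out versus DMSO baseline.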

[2] = target: rat Serotonin, 5-Hydroxytryptamine Receptor 1 (5HT1), Non-Selective Binding, Htr1a (gene 24473) (UniProt P19327); experiment: NVS_GPCR_r5HT1_NonSelective: NovaScreen (NVS) G Protein-Coupled Receptor Assay for rat Serotonin, 5-Hydroxytryptamine Receptor 1 (5HT1), Non-Selective Binding (AID 2283286)
Chain of rat Serotonin, 5-Hydroxytryptamine Receptor 1 (5HT1), Non-Selective Binding, Htr1a (gene 24473) (P19327 whole entry, looked up): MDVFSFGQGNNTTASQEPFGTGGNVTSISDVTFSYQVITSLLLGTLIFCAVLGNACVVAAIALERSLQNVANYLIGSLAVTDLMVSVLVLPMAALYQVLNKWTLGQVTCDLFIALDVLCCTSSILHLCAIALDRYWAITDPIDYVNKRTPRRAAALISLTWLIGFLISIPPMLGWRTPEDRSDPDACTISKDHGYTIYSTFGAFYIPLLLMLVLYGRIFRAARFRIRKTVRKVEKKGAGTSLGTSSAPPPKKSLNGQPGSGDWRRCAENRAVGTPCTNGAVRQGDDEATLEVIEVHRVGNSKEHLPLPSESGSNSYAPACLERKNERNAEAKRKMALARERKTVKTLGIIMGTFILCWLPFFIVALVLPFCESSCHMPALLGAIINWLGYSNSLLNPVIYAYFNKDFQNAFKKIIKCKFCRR
Method in brief: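 Binding of a radioligand to rat cortex membranes is read by filtration and scintillation counting after 1 h. Compounds were screened at 25 uM in duplicate. Actives were then titrated to a top of 50 uM. DMSO is the baseline.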

[3] = test system: rabbit Platelet Activating Factor Receptor (PAF), gene 100354046; experiment: NVS_GPCR_rabPAF: NovaScreen (NVS) G Protein-Coupled Receptor Assay for rabbit Platelet Activating Factor Receptor (PAF) (AID 2283287)
Method in brief: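 Rabbit platelet membrane preparation; radioligand displacement read by filter-based scintillation counting 1 h after dosing, loss of signal versus DMSO. Primary screen in duplicate at 25 uM, actives followed up in concentration series.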

[4] = test system: 5-hydroxytryptamine receptor 2C (pig); experiment: NVS_GPCR_p5HT2C: NovaScreen (NVS) G Protein-Coupled Receptor Assay for pig Serotonin, 5-Hydroxytryptamine Receptor 2C (5HT2C) (AID 2283288)
Method in brief: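 Radioligand displacement on membranes from pig choroid plexus, detected by filter scintillation counting after 1 h. Tested first at a single 25 uM in duplicate, then in concentration-response for actives; DMSO served as baseline.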

[5] = target: rat Adrenergic, Alpha 1, Non-selective Receptor (Adra1), Adra1a (gene 29412) (UniProt P43140); experiment: NVS_GPCR_rAdra1_NonSelective: NovaScreen (NVS) G Protein-Coupled Receptor Assay for rat Adrenergic, Alpha 1, Non-selective Receptor (Adra1) (AID 2283289)
Chain of rat Adrenergic, Alpha 1, Non-selective Receptor (Adra1), Adra1a (gene 29412) (P43140 whole entry, looked up): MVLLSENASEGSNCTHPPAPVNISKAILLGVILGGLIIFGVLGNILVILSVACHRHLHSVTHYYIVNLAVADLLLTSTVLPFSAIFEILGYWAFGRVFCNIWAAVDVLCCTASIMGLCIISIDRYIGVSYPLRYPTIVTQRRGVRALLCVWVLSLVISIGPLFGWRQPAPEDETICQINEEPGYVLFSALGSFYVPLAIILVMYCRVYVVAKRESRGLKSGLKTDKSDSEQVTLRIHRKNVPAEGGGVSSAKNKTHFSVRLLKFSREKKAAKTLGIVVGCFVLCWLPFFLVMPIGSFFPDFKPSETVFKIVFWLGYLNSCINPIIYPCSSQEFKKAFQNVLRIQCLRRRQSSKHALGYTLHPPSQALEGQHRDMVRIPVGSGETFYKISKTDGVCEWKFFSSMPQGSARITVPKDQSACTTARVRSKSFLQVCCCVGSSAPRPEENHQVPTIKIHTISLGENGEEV
Method in brief: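 Chemicals first screened in duplicate at 25 uM, then actives tested in concentration series up to 50 uM. Binding measured as displacement of radioligand from rat forebrain membrane receptors, 1 h, filtration with scintillation readout; DMSO baseline.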

[6] = target: rat Serotonin, 5-Hydroxytryptamine Receptor (5HT), Non-Selective Binding, Htr1a (gene 24473) (UniProt P19327); experiment: NVS_GPCR_r5HT_NonSelective: NovaScreen (NVS) G Protein-Coupled Receptor Assay for rat Serotonin, 5-Hydroxytryptamine Receptor (5HT), Non-Selective Binding (AID 2283295)
Chain of rat Serotonin, 5-Hydroxytryptamine Receptor (5HT), Non-Selective Binding, Htr1a (gene 24473) (P19327 whole entry, looked up): as the sequence (P19327 whole entry, looked up) above
Method in brief: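 Rat cortex membrane preparation incubated 1 h with radioligand and test chemical; bound radioactivity counted after filtration. Screening began in duplicate at 25 uM with concentration-series follow-up; fitting relative to DMSO.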

[7] = target: rat Adrenergic, Alpha 1A Receptor (Adra1A), Adra1a (gene 29412) (UniProt P43140); experiment: NVS_GPCR_rAdra1A: NovaScreen (NVS) G Protein-Coupled Receptor Assay for rat Adrenergic, Alpha 1A Receptor (Adra1A) (AID 2283296)
Chain of rat Adrenergic, Alpha 1A Receptor (Adra1A), Adra1a (gene 29412) (P43140 whole entry, looked up): as the sequence (P43140 whole entry, looked up) above
Method in brief: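 Filter radiodetection after 1 h competitive binding on CEC-pretreated rat cortical membranes. Duplicate single-point screening at 25 uM; active chemicals retested across concentration series.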

[8] = test system: rat Adrenergic, Alpha 1B Receptor (Adra1B), gene 24173; experiment: NVS_GPCR_rAdra1B: NovaScreen (NVS) G Protein-Coupled Receptor Assay for rat Adrenergic, Alpha 1B Receptor (Adra1B) (AID 2283297)
Method in brief: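 Filter-binding radioligand competition on membranes from rat liver, read after 1 h by scintillation counting. Single-concentration duplicate screen at 25 uM, followed by concentration-response on actives, normalised to DMSO.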

[9] = target: rat Adrenergic Receptor, Beta (Adrb), Non-selective Binding, Adrb1 (gene 24925) (UniProt P18090); experiment: NVS_GPCR_rAdrb_NonSelective: NovaScreen (NVS) G Protein-Coupled Receptor Assay for rat Adrenergic Receptor, Beta (Adrb), Non-selective Binding (AID 2283298)
Chain of rat Adrenergic Receptor, Beta (Adrb), Non-selective Binding, Adrb1 (gene 24925) (P18090 whole entry, looked up): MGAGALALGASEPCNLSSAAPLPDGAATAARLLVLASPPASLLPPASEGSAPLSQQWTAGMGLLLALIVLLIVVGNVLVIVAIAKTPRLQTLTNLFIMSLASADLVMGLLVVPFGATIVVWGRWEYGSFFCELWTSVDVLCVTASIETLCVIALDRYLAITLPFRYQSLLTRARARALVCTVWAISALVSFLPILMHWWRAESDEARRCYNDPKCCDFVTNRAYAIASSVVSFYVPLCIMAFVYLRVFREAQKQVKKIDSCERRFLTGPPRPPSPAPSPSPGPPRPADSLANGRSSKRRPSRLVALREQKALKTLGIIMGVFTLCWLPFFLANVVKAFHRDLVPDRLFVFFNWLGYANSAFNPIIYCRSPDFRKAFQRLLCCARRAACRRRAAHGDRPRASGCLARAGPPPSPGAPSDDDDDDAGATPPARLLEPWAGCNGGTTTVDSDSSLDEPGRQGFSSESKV
Method in brief: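 Rat cortical membranes incubated 1 h with beta-adrenergic radioligand and test chemical; bound ligand measured by filtration and scintillation counting. Screen at 25 uM duplicate, then concentration series with 50 uM maximum; loss of signal versus DMSO.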

[10] = target: rat Adrenergic Receptor, Alpha 2 (Adra2), Non-selective Binding, Adra2a (gene 25083) (UniProt P22909); experiment: NVS_GPCR_rAdra2_NonSelective: NovaScreen (NVS) G Protein-Coupled Receptor Assay for rat Adrenergic Receptor, Alpha 2 (Adra2), Non-selective Binding (AID 2283299)
Method in brief: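 Filter-based scintillation counting of radioligand binding to rat cortical membrane receptors, measured 1.25 hours post-dosing; loss of signal versus DMSO indicates displacement. Initial single-concentration duplicate at 25 uM, then concentration series.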

[11] = target: rat Histamine Receptor (H3), Hrh3 (gene 85268) (UniProt Q9QYN8); experiment: NVS_GPCR_rH3: NovaScreen (NVS) G Protein-Coupled Receptor Assay for rat Histamine Receptor (H3) (AID 2283303)
Chain of rat Histamine Receptor (H3), Hrh3 (gene 85268) (Q9QYN8 whole entry, looked up): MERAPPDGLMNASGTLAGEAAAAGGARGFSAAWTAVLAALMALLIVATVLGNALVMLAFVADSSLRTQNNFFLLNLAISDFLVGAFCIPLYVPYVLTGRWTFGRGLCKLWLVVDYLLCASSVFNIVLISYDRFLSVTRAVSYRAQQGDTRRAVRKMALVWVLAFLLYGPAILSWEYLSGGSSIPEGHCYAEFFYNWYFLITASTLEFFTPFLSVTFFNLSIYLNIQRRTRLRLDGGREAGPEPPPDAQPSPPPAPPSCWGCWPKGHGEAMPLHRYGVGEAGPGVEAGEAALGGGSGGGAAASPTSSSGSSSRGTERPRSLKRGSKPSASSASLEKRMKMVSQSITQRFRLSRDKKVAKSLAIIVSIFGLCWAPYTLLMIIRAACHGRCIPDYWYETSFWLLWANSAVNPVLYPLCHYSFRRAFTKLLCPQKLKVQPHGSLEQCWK
Method in brief: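 Filter-binding radioligand competition on rat forebrain membranes, 1 h incubation; compounds screened at 25 µM in duplicate and followed in concentration series to 50 µM, loss of bound signal vs DMSO.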

[12] = target: human Orphanin, Opioid Related Nociceptin Receptor 1 (ORL1), OPRL1 (gene 4987) (UniProt P41146); experiment: NVS_GPCR_hORL1: NovaScreen (NVS) G Protein-Coupled Receptor Assay for human Orphanin, Opioid Related Nociceptin Receptor 1 (ORL1) (AID 2283283)
Chain of human Orphanin, Opioid Related Nociceptin Receptor 1 (ORL1), OPRL1 (gene 4987) (P41146 whole entry, looked up): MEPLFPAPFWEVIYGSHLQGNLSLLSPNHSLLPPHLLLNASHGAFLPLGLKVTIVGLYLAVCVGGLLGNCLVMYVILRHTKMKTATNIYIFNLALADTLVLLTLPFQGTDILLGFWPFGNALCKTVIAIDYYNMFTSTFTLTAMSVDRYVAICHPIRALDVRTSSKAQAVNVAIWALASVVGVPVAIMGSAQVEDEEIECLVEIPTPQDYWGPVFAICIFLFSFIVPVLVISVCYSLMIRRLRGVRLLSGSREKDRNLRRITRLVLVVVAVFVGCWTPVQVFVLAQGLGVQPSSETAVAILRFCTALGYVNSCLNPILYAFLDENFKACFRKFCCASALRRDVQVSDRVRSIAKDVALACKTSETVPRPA
Method in brief: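 Cell-free binding using HEK293-derived receptor protein: radioligand displacement measured by filter scintillation 1 hour after dosing. Primary testing at 25 uM in duplicate, followed by singleton concentration series up to 50 uM; DMSO served as negative control.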

[13] = target: human Vasopressin 1A Receptor (V1A), AVPR1A (gene 552) (UniProt P37288); experiment: NVS_GPCR_hV1A: NovaScreen (NVS) G Protein-Coupled Receptor Assay for human Vasopressin 1A Receptor (V1A) (AID 2283284)
Method in brief: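 Single-concentration duplicate screen at 25 uM, with concentration-response follow-up (top 50 uM) for actives. The assay measured displacement of a radioligand from human platelet-derived receptor after 1.5 h, detected by filtration and scintillation counting.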

[14] = target: mouse Cholecystokinin, CCK1 Receptor (CCKA), Cckar (gene 12425) (UniProt O08786); experiment: NVS_GPCR_mCCKAPeripheral: NovaScreen (NVS) G Protein-Coupled Receptor Assay for mouse Cholecystokinin, CCK1 Receptor (CCKA) (AID 2283285)
Chain of mouse Cholecystokinin, CCK1 Receptor (CCKA), Cckar (gene 12425) (O08786 whole entry, looked up): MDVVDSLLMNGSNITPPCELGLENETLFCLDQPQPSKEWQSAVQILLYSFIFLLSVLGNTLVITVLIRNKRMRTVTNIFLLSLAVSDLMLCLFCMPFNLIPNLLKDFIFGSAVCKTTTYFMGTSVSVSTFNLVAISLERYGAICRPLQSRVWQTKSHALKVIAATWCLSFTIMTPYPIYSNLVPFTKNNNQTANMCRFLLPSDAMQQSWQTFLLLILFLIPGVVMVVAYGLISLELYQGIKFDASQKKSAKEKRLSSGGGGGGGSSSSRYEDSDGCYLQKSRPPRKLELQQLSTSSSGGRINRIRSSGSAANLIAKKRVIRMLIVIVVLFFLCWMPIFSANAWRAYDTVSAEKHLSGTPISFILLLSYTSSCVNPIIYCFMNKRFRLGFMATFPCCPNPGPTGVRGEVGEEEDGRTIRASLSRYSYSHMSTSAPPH
Method in brief: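 Chemicals were first screened in duplicate at 25 uM, with those meeting threshold (e.g., 30% inhibition) retested in singleton concentration series to 50 uM maximum. Binding of radioligand to mouse pancreatic membranes was read after 2 h by filtration and scintillation counting.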

[15] = target: guinea pig Bradykinin Receptor B2 (BK2), BDKRB2 (gene 100135486) (UniProt O70526); experiment: NVS_GPCR_gBK2: NovaScreen (NVS) G Protein-Coupled Receptor Assay for guinea pig Bradykinin Receptor B2 (BK2) (AID 2283292)
Method in brief: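 Guinea pig ileum membrane preparation incubated 1 h with radioligand and test chemical; bound counts measured after filtration. Primary duplicate screening at 25 uM, then singleton concentration series with a 50 uM top dose; DMSO as baseline.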

[16] = target: mouse Cholecystokinin, CCK2 Receptor (CCKB), Cckbr (gene 12426) (UniProt P56481); experiment: NVS_GPCR_mCKKBCentral: NovaScreen (NVS) G Protein-Coupled Receptor Assay for mouse Cholecystokinin, CCK2 Receptor (CCKB) (AID 2283293)
Chain of mouse Cholecystokinin, CCK2 Receptor (CCKB), Cckbr (gene 12426) (P56481 whole entry, looked up): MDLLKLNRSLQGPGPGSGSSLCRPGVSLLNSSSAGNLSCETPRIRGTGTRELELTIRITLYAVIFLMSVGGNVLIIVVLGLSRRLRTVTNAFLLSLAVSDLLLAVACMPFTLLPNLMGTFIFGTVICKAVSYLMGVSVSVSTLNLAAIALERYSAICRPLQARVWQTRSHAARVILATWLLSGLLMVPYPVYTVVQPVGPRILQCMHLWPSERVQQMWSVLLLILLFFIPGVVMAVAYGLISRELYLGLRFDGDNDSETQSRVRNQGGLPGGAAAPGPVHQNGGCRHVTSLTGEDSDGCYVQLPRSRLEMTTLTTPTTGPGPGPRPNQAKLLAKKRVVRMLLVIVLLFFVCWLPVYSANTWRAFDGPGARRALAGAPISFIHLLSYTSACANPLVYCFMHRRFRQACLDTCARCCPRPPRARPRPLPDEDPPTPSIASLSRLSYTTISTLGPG
Method in brief: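 Mouse forebrain membrane preparation incubated 2 h with chemical and radioligand; bound radioactivity counted after filtration. Single-concentration duplicate screen at 25 uM, then concentration series to 50 uM max for hits, DMSO as baseline.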

[17] = target: rat Corticotropin Releasing Factor Receptor (CRF), Crhr1 (gene 58959) (UniProt P35353); experiment: NVS_GPCR_rCRF: NovaScreen (NVS) G Protein-Coupled Receptor Assay for rat Corticotropin Releasing Factor Receptor (CRF) (AID 2283300)
Chain of rat Corticotropin Releasing Factor Receptor (CRF), Crhr1 (gene 58959) (P35353 whole entry, looked up): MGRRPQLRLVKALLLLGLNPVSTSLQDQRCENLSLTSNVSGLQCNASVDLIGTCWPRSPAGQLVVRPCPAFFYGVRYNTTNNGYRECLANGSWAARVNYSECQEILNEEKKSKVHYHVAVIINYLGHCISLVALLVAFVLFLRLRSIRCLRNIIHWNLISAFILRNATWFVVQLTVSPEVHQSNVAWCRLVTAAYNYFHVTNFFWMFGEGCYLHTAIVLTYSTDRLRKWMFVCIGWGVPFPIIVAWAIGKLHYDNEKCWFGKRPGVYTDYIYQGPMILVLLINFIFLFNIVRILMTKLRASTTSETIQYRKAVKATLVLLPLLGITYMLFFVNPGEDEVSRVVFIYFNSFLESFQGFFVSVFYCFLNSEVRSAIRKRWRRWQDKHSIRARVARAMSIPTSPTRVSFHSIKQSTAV
Method in brief: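 Single-concentration (25 uM, duplicate) radioligand binding on rat cortical membrane preparations, counted by scintillation after 2 h. Activity scored as signal loss relative to DMSO negative control.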

[18] = target: Metabotropic glutamate receptor 1 (Rattus norvegicus) (UniProt P23385); experiment: NVS_GPCR_rmMGluR1: NovaScreen (NVS) G Protein-Coupled Receptor Assay for rat Glutamate Metabotropic Receptor 1 (MGluR1) (AID 2283305)
Method in brief: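 Binding to native receptor from rat cerebellum extract, measured as displacement of a radioligand (scintillation counting, filter separation) after 1 hour. Compounds tested at 25 uM in duplicate, then titrated to a 50 uM maximum.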

[19] = target: rat Gamma-Aminobutyric Acid Type B Receptor (GABBR), Gabbr1 (gene 81657) (UniProt Q9Z0U4); experiment: NVS_GPCR_rGABBR: NovaScreen (NVS) G Protein-Coupled Receptor Assay for rat Gamma-Aminobutyric Acid Type B Receptor (GABBR) (AID 2283301)
Method in brief: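 Rat cortical membrane preparation, competitive radioligand binding for 1 h with filtration and scintillation readout. Actives from duplicate single-point 25 uM screening proceeded to concentration series with 50 uM top concentration.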

[20] = test system: guinea pig Atrionatriuretic Peptide Receptor A (ANPA), gene 100135578; experiment: NVS_GPCR_gANPA: NovaScreen (NVS) G Protein-Coupled Receptor Assay for guinea pig Atrionatriuretic Peptide Receptor A (ANPA) (AID 2283291)
Method in brief: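 Displacement of specific radioligand from guinea pig cerebellum membranes was read by scintillation after 1 h. A duplicate single-point screen at 25 uM was followed by a concentration series up to 50 uM, analysed relative to DMSO.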

Q: Which outcome [1] does the source give for `Cc1ccc(N)c(N)c1` here?
A: Its outcome is “inactive”.

Q: What does the source list for `CCOC(=O)[C@]1(c2ccccc2)Oc2ccccc2[C@@H]1N`?
A: AC50 [2]: 1.08 µM (active); AC50 [3]: 7.6 µM (active); AC50 [4]: 1.29 µM (active); AC50 [5]: 0.184 µM (active); AC50 [1]: 4.94 µM (active); AC50 [6]: 2.49 µM (active); AC50 [7]: 0.38 µM (active); AC50 [8]: 0.456 µM (active); AC50 [9]: 2.61 µM (active); AC50 [10]: 3.76 µM (active); AC50 [11]: 10.2 µM (active)

Q: Which AC50 [12] does the source give for `COP(=S)(OC)SCN1C(=O)c2ccccc2C1=O` here?
A: The AC50 was 44.4 µM (active).

Q: What about the outcome [2] of the same molecule?
A: The outcome was “inactive”.

Q: What about the AC50 [3] of the same molecule?
A: Its AC50 is 14.9 µM (active).

Q: With `CCC[CH2][Sn]([Cl])([CH2]CCC)[CH2]CCC` as the molecule, how does the AC50 [12] read?
A: Its AC50 is 1.21 µM (active).

Q: What about the AC50 [13] of the same molecule?
A: The AC50 was 7.85 µM (active).

Q: And the AC50 [14]?
A: The AC50 was 0.228 µM (active).

Q: What about the AC50 [2] of the same molecule?
A: Its AC50 is 17.2 µM (active).

Q: What about the AC50 [3] of the same molecule?
A: Its AC50 is 5.79 µM (active).

Q: And the AC50 [5]?
A: Its AC50 is 8.26 µM (active).

Q: What about the AC50 [15] of the same molecule?
A: The AC50 was 10.6 µM (active).

Q: What about the AC50 [16] of the same molecule?
A: The AC50 was 2.25 µM (active).

Q: And the AC50 [1]?
A: Its AC50 is 3 µM (active).

Q: What about the AC50 [6] of the same molecule?
A: The AC50 was 12 µM (active).

Q: What about the AC50 [7] of the same molecule?
A: The AC50 was 11.3 µM (active).

Q: And the AC50 [8]?
A: The AC50 was 3.87 µM (active).

Q: And the AC50 [9]?
A: The AC50 was 25 µM (active).

Q: And the AC50 [10]?
A: Its AC50 is 2.98 µM (active).

Q: And the AC50 [17]?
A: The AC50 was 3.75 µM (active).

Q: What about the AC50 [11] of the same molecule?
A: Its AC50 is 15.2 µM (active).

Q: And the AC50 [18]?
A: The AC50 was 2.5 µM (active).

Q: What does the source list for `Cc1cc(N=Nc2ccccc2C)ccc1N`?
A: outcome [14]: inactive; outcome [9]: inactive

Q: For `ClCCOCCCl`, which outcome [19] is on record?
A: Its outcome is “inactive”.

Q: `Cc1cccc(N)c1N` was tested. Which AC50 [4] did it give?
A: The AC50 was 16.8 µM (active).

Q: With `CC(C)COC(=O)c1ccccc1C(=O)OCC(C)C` as the molecule, how does the outcome [1] read?
A: Its outcome is “inactive”.

Q: Which AC50 [3] does the source give for `CC(C)N(Cc1ccccc1)C(=O)C(C)(C)C` here?
A: The AC50 was 13.1 µM (active).

Q: With `COC(=O)Nc1nc2ccccc2[nH]1` as the molecule, how does the outcome [4] read?
A: The outcome was “inactive”.

Q: Which results are given for `CCCCCOC(=O)c1ccccc1C(=O)OCCCCC`?
A: outcome [12]: inactive; outcome [14]: inactive; outcome [16]: inactive; outcome [1]: inactive

Q: How did the outcome [17] turn out when `COC(=O)c1ccccc1N` was run?
A: The outcome was “inactive”.

Q: With `O=Cc1ccco1` as the molecule, how does the outcome [9] read?
A: The outcome was “inactive”.

Q: For `CCNS(=O)(=O)C(F)(F)C(F)(F)C(F)(F)C(F)(F)C(F)(F)C(F)(F)C(F)(F)C(F)(F)F`, which outcome [20] is on record?
A: The outcome was “inactive”.

Q: `COc1cc(C=O)cc2c1[C@H](COC(N)=O)[C@]1(OC(C)=O)ON2C[C@H]2[C@@H]1N2C(C)=O` was tested. Which outcome [20] did it give?
A: The outcome was “inactive”.

Q: `Cc1ccc(N=C=O)cc1N=C=O` was tested. Which outcome [2] did it give?
A: Its outcome is “inactive”.
